Compounds with a hit are over-represented: about 6.8% of the library has one in this group of screens.
MK inhibit – inhibitors of Streptococcus pneumoniae mevalonate kinase; purified MK, PK/LDH-coupled NADH absorbance 340 nm; actives 0.48% (n = 65,000); inhibition, % at 10 µM; AID 555;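 active = ranked among the strongest by inhibition in the single 10 µM screen, a fixed top-ranked set picked for dose follow-up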
NADH coupling – inhibition of NAD/NADH coupling enzymes, library profiling | actives 0.02% (n = 65,000) | IC50, µM (highest dose often 10 µM) | coupled PK/LDH NADH assays, four targets;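 active = single-dose screening hits from any of four coupled enzyme assays that gave an IC50 when retested across doses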;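 note: the DPM-DC format reads NADH fluorescence rather than 340 nm absorbance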
Autofluor 339 – intrinsic fluorescence of library compounds, ex339/em460 – biochemical, MLSMR library, data from DPM-DC assay, artefact control, profiling panel | compound autofluorescence, ex339/em460 nm, NADH buffer; hits give high values; 1 = no-compound wells, NADH background | fluorescence fold increase at 10 µM | actives 5.5% (n = 65,000) | AID 709;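 active = at 10 µM, mean starting fluorescence two-fold or more over control wells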;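 note: signal is the first read of a kinetic run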
Abs 340nm – absorbance at 340 nm; compound absorbance at 340 nm, fold over control; 65,000 tested, under 10 active; fold change at 10 µM; AID 708;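 active = at 10 µM dose, initial 340 nm absorbance at least 2 fold that of control wells; inactive = change under 2 fold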;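 note: initial absorbance extrapolated from kinetic A340 decline of NADH oxidation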
Spn DPM-DC inh – blocks S. pneumoniae diphosphomevalonate decarboxylase. purified DPM-DC, PK/LDH coupled NADH fluorescence. calls only at 10 µM. actives 0.49% (n = 65,000);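 active = the 320 compounds with the highest percent inhibition in the single-dose primary screen, excluding strongly autofluorescent ones, cut at about 32% in these data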;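 note: kinetic rate of NADH fluorescence loss reporting ADP formed by the decarboxylase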
Spn PMK inh – blocks S. pneumoniae phosphomevalonate kinase. actives 0.49% (n = 65,000). inhibition, % at 10 µM. purified PMK, PK/LDH-coupled NADH absorbance 340 nm;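 active = top-ranked compounds by inhibition in the single 10 µM screen, taking a fixed number of the strongest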
A number is an active result; – = inactive; · = no result given; + = active, no number.

SMILES	MK inhibit	NADH coupling	Autofluor 339	Abs 340nm	Spn DPM-DC inh	Spn PMK inh
O=C(NCC1CCCO1)c1ccccn1 (configuration not stated)	–	–	–	–	–	–
Cc1csc(NC(=O)C2CCCN2C(=O)Oc2ccccc2)n1 (configuration not stated)	–	–	–	–	–	–
COC(=O)c1ccc(NC(=O)Cn2nnc3ccccc32)cc1	–	–	–	–	–	–
CCCC(=O)Nc1cc(OC)c(OC)cc1C(=O)O	–	–	–	–	–	–
COC(=O)c1[nH]c2ccc(C)cc2c1NC(=O)CN1CCCC(C)(C)C1	–	–	–	–	–	–
Cc1cc(=O)oc2cc(OCCSCCN3CCOCC3)ccc12	–	–	–	–	–	–
O=c1c2cc(Cl)ccc2[nH]c(=S)n1Cc1ccco1	–	–	–	–	–	–
Cc1cc(OCC(=O)N2CCCC2)ccc1Cl	–	–	–	–	–	–
CCOC(=O)CSc1nnc(NCC(=O)OC(C)C)c(=O)[nH]1	–	–	–	–	–	–
Nc1ccc(-c2nc3c(Cl)c(N)ccc3[nH]2)cc1	–	–	3.6	–	·	–
CC(=O)Nc1nc2n(n1)C(c1ccccc1)C=C(c1ccccc1)N2 (configuration not stated)	–	–	–	–	–	–
CC(C(=O)O)N1C(=O)CSc2ncccc21 (configuration not stated)	–	–	–	–	–	–
COCCn1c(N)c(C(=O)OCc2ccccc2)c2nc3ccccc3nc21	–	–	3.8	–	·	–
CCOC(=O)CC1C(=O)NCCN1C(=O)c1cc2c(=O)n3ccccc3nc2s1 (configuration not stated)	–	–	2.1	–	·	–
Cc1ccc2nc(C(O)C(O)c3nc4ccc(C)cc4[nH]3)[nH]c2c1 (configuration not stated)	–	–	–	–	–	–
COCCNC(=O)c1c(N)n(CCCn2ccnc2)c2nc3ccccc3nc12	–	–	3.84	–	·	–
CCOc1ccc(CN2CCN(S(=O)(=O)c3ccc(NC(C)=O)cc3)CC2)cc1OC	63.0	–	–	–	–	–
CC1(c2ccncc2)Nc2ccccc2-c2nc3ccccc3n21 (configuration not stated)	–	–	–	–	–	–
Fc1ccccc1OCCCN1CCOCC1	52.0	–	–	–	–	–
CC1=CC(C#N)(C#N)C(C#N)(C#N)C(c2ccccc2)N1 (configuration not stated)	–	–	3.1	–	–	–
Cn1c(=O)c2[nH]c(N3CCOCC3)nc2n(-c2ccccc2)c1=O	–	–	–	–	–	–
C=CCn1c(N)c(C(=O)OC(C)CC)c2nc3ccccc3nc21 (configuration not stated)	–	–	2.1	–	·	–
CN1CC(=O)NC1=NC(=O)c1ccc(Cl)c(S(=O)(=O)N2CCCCCC2)c1	–	–	–	–	–	28
Cc1ccc2c(c1)N(CCCC(=O)NCCCN1CCCC1=O)C(=O)CO2	–	–	–	–	–	–
CC(Sc1nc(-c2ccccc2)cc(C(F)(F)F)n1)C(=O)NCCN1CCOCC1 (configuration not stated)	–	–	–	–	–	–
SMILES	MK inhibit	NADH coupling	Autofluor 339	Abs 340nm	Spn DPM-DC inh	Spn PMK inh
COCc1cc(C)nc(Nc2ccc(C)c(C)c2)c1C#N	–	–	–	–	–	–
Oc1ccc(-c2n[nH]c(=S)n2Cc2ccccc2)cc1	+	–	–	–	–	–
COC(=O)c1[nH]c2ccc(C)cc2c1NC(=O)CN1CCCCC1C (configuration not stated)	–	–	2.3	–	–	–
COCc1cc(C)nc(N2CCOCC2)c1C#N	–	–	2.1	–	·	–
Cn1c(-c2ccccc2)cc(=O)c2ccccc21	–	–	–	–	–	–
CCOC(=O)c1cc2c(=O)n3cccc(C)c3nc2n(CCOC)c1=NC(=O)c1ccncc1	–	–	2	–	–	–
CCCn1c(SCC(N)=O)nc2c(c1=O)C1(CCCC1)Cc1ccccc1-2	–	–	–	–	–	–
Nc1c(C(=O)NCCN2CCOCC2)c2nc3ccccc3nc2n1-c1ccccc1	–	–	3.9	–	·	–
Nc1c(C(=O)NC2CCCC2)sc2nc(-c3cccs3)ccc12	–	–	2.8	–	+	–
COc1ccccc1-n1c(SCC(=O)N2CCCCC2)nnc1-c1ccccc1O	–	–	–	–	–	27
COC(=O)c1ccccc1NC(=O)c1cc(-c2cccc(OC)c2)on1	–	–	–	–	–	–
CC1(C)CC(OC(=O)c2ccco2)CC(C)(C)N1O	–	–	–	–	–	–
O=C(COC(=O)Cc1ccc(S(=O)(=O)N2CCOCC2)s1)NCc1ccccc1	49	–	–	–	–	–
COc1ccc2[nH]c(=O)c(CN(Cc3nnnn3Cc3ccc(F)cc3)CC3CCCO3)cc2c1 (configuration not stated)	–	–	2	–	–	–
COc1ccc(-n2nc(C(=O)NCc3ccco3)c3c4ccccc4n(C)c3c2=O)cc1	–	–	4.8	–	·	–
Cc1oc2c(CN3CCCC3)c(O)ccc2c(=O)c1-c1ccccc1	–	–	2.97	–	·	–
CCCCn1c(CNC(C)=O)nc2ccccc21	–	–	–	–	–	–
CCCN(CCC)CCCNC(=O)c1cc2c(=O)n(C)c3ccccc3c2n1C	–	–	–	–	–	–
COc1ccccc1NC(=O)N(Cc1cc2cc(OC)c(OC)cc2[nH]c1=O)CC1CCCO1 (configuration not stated)	–	–	2.7	–	–	–
O=C(NC1CCCCCCC1)c1ccc(CNc2c(N3CCOCC3)c(=O)c2=O)cc1	–	–	–	–	–	–
CCOc1ccc(-c2nnc(-c3ccco3)o2)cc1OCC	–	–	3.7	–	·	–
O=C1C2CCCN2C(c2ccccc2F)N1c1ccc(F)cc1 (configuration not stated)	–	–	–	–	–	–
COc1ccccc1CCn1cnc2c3cc(C)ccc3n(C)c2c1=O	–	–	3.3	–	–	–
Cn1c(=O)c2c(ncn2CC(O)CNc2ccc(Br)cc2)n(C)c1=O (configuration not stated)	–	–	–	–	–	–
CC1(C)CC(=O)c2cc(OCC(=O)O)ccc2O1	–	–	4.8	–	·	–
SMILES	MK inhibit	NADH coupling	Autofluor 339	Abs 340nm	Spn DPM-DC inh	Spn PMK inh
COCCn1nnnc1CN(Cc1cccnc1)Cc1cc2cc(OC)ccc2[nH]c1=O	–	–	2.21	–	+	–
COc1ccc2[nH]c3c(NCCN4CCCCC4)ncnc3c2c1	–	–	3.7	–	·	–
CN(C)c1ccc(-c2nn3c(-c4ccc(Cl)cc4)nnc3s2)cc1	–	–	–	–	–	–
COc1cccc2c(=O)c(C(=O)NCc3cccs3)c[nH]c12	–	–	3.7	–	·	–
NC(=O)c1cccc2c(=O)oc3ccccc3c12	–	–	–	–	–	–
O=C(c1cc2ccccc2oc1=O)N1CCN(c2ccc(N3CCOCC3)nn2)CC1	–	–	–	–	–	–
Cn1nnnc1SCCNCc1ccncc1	–	–	–	–	–	–

High-throughput results from PubChem.
